Source: the supplement of paper PMC3334620
Over roughly 33,000 sequences, “E-score (-0.5 to 0.5)” has its median near -0.056; the highest 2% begin near 0.38. Many of the other results were omitted from the sample, so the highest values are more common in it than they were.

The sequences below were run against Stb4 (UniProt P50104) (assay: PBM E-score (8-mer binding enrichment) (E-score (-0.5 to 0.5)); higher = stronger / more preferred TF binding). Settings: protein concentration: 200 nM; construct: GST-DNA-binding domain.
Method in brief: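 Yeast transcription factors, full-length or as DNA-binding domains, were expressed with a GST tag using PURExpress in vitro transcription/translation. At about 100-200 nM they were applied to universal all-10-mer Agilent arrays, double-stranded by primer extension on fresh or once-stripped slides. Fluorescent anti-GST detected bound protein, and masliner normalised the scans. E-scores for ungapped eight-base words, pooled with reverse complements, came from the Universal PBM Analysis Suite.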

UniProt P50104, sequence (P50104 whole entry, the tested form may be a part): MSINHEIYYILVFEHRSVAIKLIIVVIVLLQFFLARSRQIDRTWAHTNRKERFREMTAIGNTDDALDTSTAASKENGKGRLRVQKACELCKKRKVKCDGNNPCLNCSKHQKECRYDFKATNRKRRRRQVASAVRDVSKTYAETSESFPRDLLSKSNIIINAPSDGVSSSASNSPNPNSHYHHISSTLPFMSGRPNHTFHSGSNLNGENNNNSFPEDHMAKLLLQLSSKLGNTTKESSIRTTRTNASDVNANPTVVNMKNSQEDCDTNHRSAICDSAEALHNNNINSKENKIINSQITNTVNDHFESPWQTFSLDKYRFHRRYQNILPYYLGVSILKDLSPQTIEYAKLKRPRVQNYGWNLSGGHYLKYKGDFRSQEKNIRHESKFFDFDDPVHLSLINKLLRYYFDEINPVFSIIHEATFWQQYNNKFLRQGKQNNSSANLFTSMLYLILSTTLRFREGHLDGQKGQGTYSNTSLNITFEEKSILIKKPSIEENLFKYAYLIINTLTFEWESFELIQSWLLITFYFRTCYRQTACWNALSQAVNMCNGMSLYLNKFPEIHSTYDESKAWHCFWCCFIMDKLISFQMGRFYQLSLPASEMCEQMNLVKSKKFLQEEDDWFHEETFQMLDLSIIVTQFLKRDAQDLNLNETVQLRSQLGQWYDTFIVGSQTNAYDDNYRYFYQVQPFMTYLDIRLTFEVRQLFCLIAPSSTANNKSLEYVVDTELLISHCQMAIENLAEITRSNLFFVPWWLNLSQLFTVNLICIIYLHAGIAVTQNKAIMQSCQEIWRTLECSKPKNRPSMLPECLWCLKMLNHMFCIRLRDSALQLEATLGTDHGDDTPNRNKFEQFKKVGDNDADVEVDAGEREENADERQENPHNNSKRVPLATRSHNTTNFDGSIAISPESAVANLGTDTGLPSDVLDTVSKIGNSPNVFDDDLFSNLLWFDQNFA

Sequence	PBM E-score
AGCTGATA	-0.047
AATCTCGG	0.434
TATCCTGA	-0.0875
CAGTTCGG	0.409
CAGCTTTA	-0.0389
CTGCCAAC	-0.1
CCAAACTC	-0.0175
AACTCATA	0.148
AAAGAGCT	-0.128
CACGAGGC	-0.131
GATCAGGA	-0.029
ATGCGGAA	0.332
GAATCCGC	0.206
TAGTCGGA	0.405
GACGTACC	-0.0237
AATCCGAG	0.407
GTATCGAA	-0.0419
ATGTTCGC	-0.118
CAGATCCG	0.416
CTAATCGA	-0.105
TATGAAGA	-0.0238
ACTCCAAA	-0.0951
CCCCGAGC	0.371
ATTTTCCC	0.0682

Sequence	PBM E-score
CAAAGCAA	-0.0355
ATTCATTC	0.172
GTCGAGGA	-0.239
CAGCCGAC	0.311
CGATTAAG	-0.128
AAGATGTG	-0.156
ACTTTTCG	0.0867
AGCGATAT	-0.172
TGATTGCA	-0.0923
GGGGATAA	0.00287
CCTATATA	-0.103
AAGTGCAG	-0.212
CGGGCCCA	0.11
GGGATGTA	0.109
GCGGGTCA	0.0978
CGGAAGAA	0.406
AGTATCAT	0.0471
CTATTCAG	-0.288
CTCCGAGC	0.428
CCCGAGAA	0.44
ACATTGCT	-0.233
CGGTAACA	0.238
CCAACTTC	-0.0561
CCGAGCCG	0.468

Sequence	PBM E-score
TAATCCTA	-0.00858
CTGATATC	0.136
CCCTATGC	-0.0929
CTGGGATC	-0.0424
ACGCTCAT	-0.276
CCCTCGCA	-0.0413
TATAGCCA	-0.113
CCGCTTTA	0.138
ACCCGGAG	0.373
CGGGCCGA	0.435
GTCGAGAA	-0.277
GCACGGAC	0.13
GTACCCTA	-0.206
TCGCATAA	-0.0545
AATCCGTG	0.172
CGGAAACG	0.384
AATGCCGT	0.277
GCCTTCAA	-0.13
TGACGAAA	-0.207
CGAAATGC	0.124
CCTGGCAG	-0.289
CCTGCCGA	0.359
CATTTGTA	-0.106
ATCGGGAG	0.367

Sequence	PBM E-score
ATTCTCGA	-0.194
ATTACGCA	0.00056
CGGATAGA	0.454
CAACCGAA	0.289
CCGGGTAC	0.375
ACGTTCCG	0.398
AGTCTCGG	0.39
AGAGCAAC	-0.287
ATCCGGGC	0.405
AAGTGCGG	0.226
CGGGCCGC	0.309
TGCCGAAA	0.444
AGTAAGCG	-0.0174
ATATCGGG	0.306
AGAAGGGG	-0.169
GTATCATA	-0.0852
ACAGGACA	-0.0558
ACCTTCCC	0.0875
CAGATCTG	-0.205
ACGAGCCC	-0.198
GCTTTCAA	-0.0547
GCGGAAGA	0.317
CATCGGCA	0.376
AGCTCGGA	0.454

Sequence	PBM E-score
AGGTCGGA	0.345
CGGATCCG	0.462
TATTTCGA	0.00011
CATCCCGA	0.401
GGTCCGAC	0.292
CAGAATAA	-0.0851
GGACCCCA	-0.0727
GCAGCCGA	0.396
TACACTGA	-0.0306
CAATTTAC	-0.00625
ATCGGACG	0.289
AACTCGCA	-0.278
CCGGGCCG	0.382
CTGGCAGC	-0.168
AGGAATTA	0.0103
CCTAGTAG	-0.0242
GAACCGAA	0.397
AGCCGAAG	0.391
ACGAGACG	0.0568
CCGGATTA	0.319
CACGAGGA	-0.11
GCATGAAA	-0.101
AAATGCGC	-0.041
CACTTCCG	0.397

Sequence	PBM E-score
GGGGTAAC	-0.122
AATTGAAG	-0.06
AGCTCCGG	0.301
AAAGTTAG	-0.00674
ACCCGAAG	0.424
GGCCGAAA	0.319
TACATCCA	-0.202
CTTCCGTA	0.379
ACCATCCG	0.406
AGGATCAC	-0.249
CCCAGACG	-0.17
CCTTGATA	-0.351
CCGACGGA	0.404
AGCGGATG	0.275
ACCTCGAG	-0.0838
ATATTGGA	-0.0099
GACCCGAC	0.384
CGTGCCGA	0.405
ATGACCCA	-0.283
CCCTCGGC	0.399
AGCTGTGC	-0.148
GATCGGCA	0.349
ATAGCGGG	0.0172
AGTATCCA	0.0731

Sequence	PBM E-score
CTTCCCGC	0.2
AACGAATG	-0.142
AACGATAT	-0.0769
ATAGCCGC	0.236
GTCGGTTA	0.343
ATTCTGCG	-0.0218
ACACAACC	-0.0108
ACTGCATA	-0.135
TCAGCCCA	-0.11
GATGCTTA	-0.00303
CCGAAACC	0.395
AGCATTCA	-0.0667
AGCATTTC	-0.0674
AAAGCGTC	-0.194
CCGGGTCA	0.276
GCTTCCGA	0.473
CTAGATAC	0.0146
GCCGACTA	0.166
CTCCGGAG	0.304
GCCATTCC	0.127
CGACTAGA	-0.0326
TAACCGCA	0.154
CGTCCGAA	0.336
GCATATGC	-0.173

Sequence	PBM E-score
ACATCGGA	0.346
ATATCCGG	0.424
CGGAATTA	0.401
CAGAGCGG	-0.0262
ACCGAATA	0.215
GTCGAAAC	-0.0645
GATTATCA	0.0201
GCTTTCAC	-0.148
GCGGATCC	0.301
CCGAAGAA	0.402
AACCCGGA	0.375
CCCCCGGA	0.176
TCCCGGAA	0.407
CCGTTCCC	0.273
ACAGATCG	-0.0736
AGGCTCTA	-0.08
ACGACGTC	-0.148
